High-throughput results from PubChem.
Hits are enriched below; roughly 4.6% of the tested compounds scored in any of these assays.
hgDAF-12 ag – H. glycines DAF-12 receptor agonists, primary screen, cell-based, luminescence, HEK293, GAL4 fusion, UAS-luciferase; actives 1.8% (n = 370,000); AID 687014, 2013; Nuclear hormone receptor DAF-12 (Heterodera glycines), GAL4 fusion; activation, % at 6.8 µM; HEK293 GAL4-hgDAF12 UAS-luciferase reporter, agonist luminescence; normalized to butyrate control;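 active = activation above a cutoff set at the mean of all screened compounds plus 3 SD, cut at about 10% in these data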;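 note: 0% = DMSO wells and 100% = sodium butyrate wells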
hcDAF12 agonist – H. contortus DAF-12 nuclear receptor activators, primary screen, cell-based, luminescence, HEK293, lit1-tk-luc reporter; activation, % at 6.8 µM; HEK293 hcDAF-12 lit1-tk-luc reporter; 0% DMSO, 100% Δ7-dafachronic acid; actives 1.4% (n = 370,000);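 active = activation above the mean of all tested compounds plus 3 SD, cut at about 5.5% in these data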;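 note: 100% = response to 3 µM Δ7-dafachronic acid high control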
DAX1 inh-1 – DAX1 (NR0B1) inhibitors on StAR promoter, primary screen, cell-based, luminescence, SF-1 (NR5A1), full-length DAX-1; AID 652010, 2013; HEK293T StAR-luciferase reporter, SF-1/DAX-1 repression relief; inhibition, % at 6.8 µM; actives 1.1% (n = 370,000);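 active = inhibition above the mean over all tested compounds plus 3 SD, cut at about 3.6% in these data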;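 note: 0% = DAX-1 cells with DMSO and 100% = cells lacking DAX-1 with DMSO; higher inhibition means more luminescence from relief of DAX-1 repression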
DAX1 inh-2 – DAX1 (NR0B1) inhibitors, primary screen, cell-based, HEK293, Gal4-DAX1, luciferase luminescence. Nuclear receptor subfamily 0 group B member 1 (Homo sapiens), P51843. HEK293 Gal4-DAX1 luciferase reporter. inhibition, % at 6.75 µM. actives 0.99% (n = 340,000);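 active = inhibition above the mean over all tested compounds plus 3 SD, cut at about 4.2% in these data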;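 note: 0% = DAX1-transfected cells with DMSO and 100% = empty-vector control cells with DMSO; inhibition shows as a rise in luminescence from relieved DAX1 repression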
Target sequence (P51843 207-470 limits assumed): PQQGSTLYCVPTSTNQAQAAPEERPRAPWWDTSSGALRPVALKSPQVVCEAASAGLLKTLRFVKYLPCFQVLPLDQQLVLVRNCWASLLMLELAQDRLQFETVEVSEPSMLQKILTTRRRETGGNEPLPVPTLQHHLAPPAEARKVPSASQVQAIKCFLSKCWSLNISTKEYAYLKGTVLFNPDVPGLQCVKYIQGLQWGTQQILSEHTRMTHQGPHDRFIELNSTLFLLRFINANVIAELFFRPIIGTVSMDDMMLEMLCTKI
ssDAF12 agonist – S. stercoralis DAF-12 nuclear receptor activators, primary screen, cell-based, luminescence, HEK293, GRIP1 co-expression, lit1-tk-luc; Nuclear hormone receptor DAF-12 (Strongyloides stercoralis); HEK293 ssDAF-12/GRIP1 lit1-tk-luc reporter; % of 3 µM dafachronic acid response; activation, % at 6.8 µM; actives 1% (n = 370,000);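 active = activation above the mean over all tested compounds plus 3 SD, cut at about 0.9% in these data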;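 note: 0% = DMSO-only wells and 100% = 3 µM delta7-dafachronic acid wells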
Wee1 stabilizer – Wee1 degradation inhibitors, primary screen, cell-based, HeLa, Wee1K328M-luciferase, luminescence; Wee1-like protein kinase (Homo sapiens), P30291; HeLa Luc-Wee1K328M stability; 100% = proteasome inhibitor MG132 effect; reporter increase, % at 5 µM; actives 1.2% (n = 220,000); AID 1321, 2008;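 active = activation above the mean of all tested compounds plus 3 SD, set per screening run, cut at about 8.8% in these data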;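 note: cells exposed to compound for 20 h before luminescence read; 0% = DMSO alone and 100% = MG132 at 30 µM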
DAX1 inh confirm – DAX1 (NR0B1) inhibitors relieving SF-1 repression, confirmation, cell-based, luminescence, HEK293T, full-length DAX-1, SF-1 activated StAR promoter; actives 87% (n = 2,400); shares compounds with DAX1 inh-1; inhibition, % at 6.8 µM; HEK293T StAR-promoter luciferase reporter, SF-1/DAX-1 repression;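 active = inhibition above the average of every tested compound plus 3 SD, cut at about 3.8% in these data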;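 note: 0% = DAX-1 cells with DMSO and 100% = no DAX-1 control cells with DMSO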
Target sequence (P51843 whole entry, looked up): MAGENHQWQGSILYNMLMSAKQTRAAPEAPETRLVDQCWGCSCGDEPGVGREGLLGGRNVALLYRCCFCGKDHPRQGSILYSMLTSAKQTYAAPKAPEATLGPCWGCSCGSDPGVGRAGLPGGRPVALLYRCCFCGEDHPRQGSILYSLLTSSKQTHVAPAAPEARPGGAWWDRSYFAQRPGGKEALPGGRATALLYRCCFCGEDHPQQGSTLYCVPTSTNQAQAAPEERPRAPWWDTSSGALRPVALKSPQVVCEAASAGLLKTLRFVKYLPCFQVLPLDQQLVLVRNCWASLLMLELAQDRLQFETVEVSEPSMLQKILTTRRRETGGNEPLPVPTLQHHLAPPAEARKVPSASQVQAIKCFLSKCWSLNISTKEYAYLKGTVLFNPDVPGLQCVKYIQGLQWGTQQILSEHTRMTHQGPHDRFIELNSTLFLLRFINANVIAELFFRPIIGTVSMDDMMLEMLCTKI
SF1 AF2mut Luc – StAR reporter signal changes without DAX1, counter-screen for DAX1 inhibitor project, cell-based, luminescence, AF-2 mutant SF-1, transactivation. shares compounds with DAX1 inh-1. HEK293 StAR-luciferase, SF-1 AF2 mutant. inhibition, % at 6.8 µM. actives 78% (n = 2,400). AID 652136, 2013;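 active = inhibition above the mean of all tested compounds plus 3 SD, cut at about 3% in these data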;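 note: 0% = DAX-1 transfected cells with DMSO and 100% = cells without DAX-1 with DMSO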
LXR ag – LXR agonists, Gal4 luciferase reporter, confirmation, counter-screen for hcDAF-12 agonist project, cell-based, luminescence, HEK293, H. contortus campaign | shares compounds with hcDAF12 agonist | AID 743027, 2013 | 3,400 tested, under 10 active | HEK293 Gal4-LXR tk-luc reporter, 24 h; normalized: DMSO 0%, positive control 100% | activation, % at 6.8 µM;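 active = mean percent activation of the reporter above a cutoff set as the average over tested compounds plus their standard deviation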
hcDAF12 conf – H. contortus DAF-12 receptor agonists, confirmation, cell-based, luminescence, HEK293, lit1-tk-luc, triplicate | shares compounds with hcDAF12 agonist | HEK293 hcDAF-12 lit1-tk-luc reporter; % of Δ7-dafachronic acid response | activation, % at 6.8 µM | actives 61% (n = 3,400) | AID 743032, 2013;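 active = mean activation across triplicate tests above the threshold derived from the earlier primary screen, cut at about 5.5% in these data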;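 note: 0% = DMSO only wells and 100% = 3 µM Δ7-dafachronic acid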
hgDAF12 conf – H. glycines DAF-12 receptor agonists, confirmation, cell-based, luminescence, HEK293, GAL4-LBD fusion; shares compounds with hgDAF-12 ag; activation, % at 6.8 µM; actives 80% (n = 3,300); HEK293 GAL4-hgDAF12 luciferase reporter, agonist mode; percent of butyrate response; AID 743050, 2013;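 active = mean activation over triplicate wells above the hit cutoff derived from the earlier primary screen, cut at about 11% in these data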;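 note: 0% = DMSO low control and 100% = 2 mM sodium butyrate high control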
LXRb DAF12 ctr – LXR agonists, Gal4 luciferase reporter, confirmation, counter-screen for hgDAF-12 agonist project, cell-based, luminescence, HEK293, H. glycines campaign; 3,300 tested, under 10 active; 24 h; AID 743051, 2013; shares compounds with hgDAF-12 ag; activation, % at 6.8 µM;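 active = mean activation of the triplicate above a set limit carried over from the primary screen, none filed active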
Starred values were filed as active, the others as inactive; . = not tested or not shown.

SMILES | hgDAF-12 ag | hcDAF12 agonist | DAX1 inh-1 | DAX1 inh-2 | ssDAF12 agonist | Wee1 stabilizer | DAX1 inh confirm | SF1 AF2mut Luc | LXR ag | hcDAF12 conf | hgDAF12 conf | LXRb DAF12 ctr
COC(=O)C1C(=O)c2c([nH]c(C(=O)OC3CCCC3C)c2C)CC1C (configuration not stated) | 18* | 1 | 4.7* | 4 | 1 | 4 | 5.5* | 3.3* | . | . | 11* | 1
Cc1ccc(C(O)c2ncc(-c3ccccc3Cl)[nH]2)c(C)c1 (configuration not stated) | 2 | -1 | -1 | . | 0 | . | . | . | . | . | . | .
Cn1cccc1C(=O)OCC(=O)c1c[nH]c2ccccc12 | 14* | 11* | 4.7* | 4 | 0 | . | 16* | 8.1* | 1 | 6.3* | 14* | 1
COc1cccc(C(=O)/C=C2\Sc3ccccc3N2C)c1 | 28* | 13* | 5.4* | 1 | 2.6* | -1 | 11* | 10* | 2 | 9.1* | 22* | 1
CCOC(=O)C1CCCN(c2ncnc3c2cnn3-c2cccc(C)c2)C1 (configuration not stated) | -6 | -2 | -1 | -1 | -2 | 0 | . | . | . | . | . | .
O=C(O)COc1ccc(Br)cc1C(c1c(C(=O)O)[nH]c2ccccc12)c1c(C(=O)O)[nH]c2ccccc12 | . | . | . | 1 | . | . | . | . | . | . | . | .
O=C(CCCc1ccccn1)c1cccc2ccccc12 | 15* | 12* | 5.6* | 2 | 1.1* | . | 13* | 5.7* | 1 | 9.6* | 15* | 1
O=C(NCC[C@H]1CC[C@@H](NC(=O)C2CCC2)[C@@H](CO)O1)c1cc(Cl)cc(Cl)c1 | 0 | 0 | -1 | . | -1 | . | . | . | . | . | . | .
CCc1nc2c(OCCOC)cccn2c1N(C)C(=O)Nc1ccccc1OC | -3 | -1 | -1 | . | -1 | . | . | . | . | . | . | .
Cc1nn2cc(-c3ccccc3)nc2s1 | 14* | 4 | 5.7* | -1 | -1 | 7 | 10* | 7.5* | . | . | 15* | 1
O=C1c2ccccc2NC(c2ccc(Br)o2)N1O (configuration not stated) | 3 | 2 | 2 | 1 | 0 | . | . | . | . | . | . | .
COc1ccc(OCc2cc(C(=O)N3CCOCC3)no2)c(Cl)c1 | 13* | 3 | 7.4* | 0 | 0 | . | 9.8* | 7.5* | . | . | 15* | 1
N/C(=N\OC(=O)/C=C/c1ccccc1)c1ccccn1 | 13* | 7.0* | 5.9* | 1 | 1 | 4 | 11* | 6.6* | 1 | 3 | 14* | 1
O=C(Nc1ccc(N2CCCC2)c(Cl)c1)c1ccccc1F | 22* | 3 | 5.1* | 4 | 0 | . | 14* | 4.8* | . | . | 16* | 1
O=C(Nc1ccccn1)C(NS(=O)(=O)c1cccc2nsnc12)c1ccccc1 (configuration not stated) | 2 | 1 | -1 | 1 | -1 | -1 | . | . | . | . | . | .
CC(C(=O)Nc1ccc(Br)cc1)N(C)CC(=O)NCc1ccco1 (configuration not stated) | 1 | 0 | 1 | 0 | -1 | . | . | . | . | . | . | .
CCCc1nc2ccccc2c(=O)n1NC(=O)c1c(O)c2ccccc2n(C)c1=O | 2 | -1 | 0 | 0 | 0 | -4 | . | . | . | . | . | .
COc1cccc2[nH]c(-c3ccccn3)nc12 | 18* | 6.4* | 7.2* | . | 1 | . | 8.6* | 5.6* | . | . | 16* | 1
C/C(=N\NC(=O)c1sccc1C)c1ccncc1 | 20* | 9.1* | 18* | 2 | 1.1* | . | 4.9* | 2.9* | 1 | 2 | 14* | 1
COc1ccc(CCNC(=O)CCc2ccccc2)cc1OC | -3 | 0 | 0 | . | -2 | . | . | . | . | . | . | .
Nc1ccn([C@@H]2O[C@H](C(=O)N[C@H](CO)c3ccccc3)[C@@H](O)[C@H]2O)c(=O)n1 | 2 | 2 | 1 | . | -1 | . | . | . | . | . | . | .
O=C(Nc1ccc(-c2nc3cccnc3s2)cc1)c1ccco1 | 19* | 6.4* | 8.9* | 1 | 2.0* | 5 | 17* | 8.4* | . | . | 18* | 1
Clc1ccccc1N=C1NN=C(c2cccs2)CS1 | 18* | 10* | 7.2* | 4 | 1.3* | 0 | 9.5* | 5.3* | 1 | 9.3* | 16* | 1
CC/C(=N\NC(=O)c1ccoc1C)c1ccc(C)o1 | 23* | 9.2* | 7.1* | 1 | 2.1* | 2 | 2 | 3 | 0 | 2 | 9 | 0
